# In PubChem BioAssay (Tox21):
# “And” between values parts separate entries of the source, which are not always exact repeats. Equal values may be shown once. Records with an inconclusive call do not appear. A call without a number means that no potency is given here. The source made the active and inactive calls. The call rests on the fitted dose curve; in most records, active means well fitted cell-killing curve with a large enough effect in the repeat runs; inconclusive means weak or mixed curves, or effect the other way; inactive means flat fitted curve, though single readings scatter.
# Experiment: qHTS assay to identify small molecule antagonists of the estrogen receptor alpha (ER-alpha) signaling pathway using the BG1 cell line in the presence of 0.1 nM 17-beta-estradiol - cell viability counter screen (AID 1259241); further: nearly all actives have a fitted effect of over 40% in size
# Settings: VM7Luc4E2 (BG1) viability, CellTiter-Fluor protease, 22 h, 0.1 nM estradiol agonist added; series mostly up to 92.4 µM
# Source text: National Center for Advancing Translational Sciences [NCATS]
# NIH Chemical Genomics Center [NCGC]
# U.S. Environmental Protection Agency [EPA]
# National Institutes of Environmental Health Sciences [NIEHS]
# National Toxicology Program [NTP]
# U.S. Food and Drug Administration [FDA]
# Estrogen receptor (ER), a member of the nuclear hormone receptor plays an important role in development, metabolic homeostasis and reproduction. Two subtypes of ER, ER-alpha and ER-beta, have similar expression patterns with some uniqueness in both types. Endocrine disrupting chemicals (EDCs) and their interactions with steroid hormone receptors like ER causes disruption of normal endocrine function. Therefore, it is important to understand the effect of environmental chemicals in ER signaling pathway. For identifying ER antagonists, VM7Luc4E2 cell line was used to screen against Tox21 compound libraries.
# VM7Luc4E2 cell line (provided by Denison MS, University of California) endogenously express full-length ER-alpha and is stably transfected with a plasmid containing four estrogen responsive elements (ERE) upstream of a luciferase reporter gene. The current screening for identification of ER-alpha inhibitors against Tox21 compound libraries used lower concentration (0.1 nM) of 17beta-Estradiol as a stimulator. The cytotoxicity of the Tox21 compound libraries against VM7Luc4E2 cell line was tested by measuring live-cell protease activity using CellTiter-Fluor assay in the same wells.
# Tox21 Assay Protocol Summary:
# VM7Luc4E2 cells were cultured in phenol red free assay medium containing 10% charcoal stripped FBS for 5 days prior to the assay. The cells were dispensed at 4,000 cells/well in 4 uL of assay medium into white wall/solid-bottom 1536-well plates (Corning Life Sciences, Corning, NY) using a Multidrop Combi (ThermoFisher Scientific, Waltham, MA) dispenser. After the assay plates were incubated at 37C and 5% CO2 for 24 hr, 23 nL of compounds dissolved in DMSO, positive controls or DMSO only was transferred to the assay plates by a Pintool station (Kalypsys, San Diego, CA). The transfer of compounds was followed by the addition of 1 uL of 0.1 nM (final concentration) agonist (17beta-Estradiol)/assay medium using a Flying Reagent Dispenser (FRD, Aurora Discovery, San Diego, CA). The plates were incubated at 37C and 5% CO2 for 22 hr. For cytotoxicity assay, 1 uL of CellTiter-Fluor reagent (Promega Corporation, Madison, WI) was added to each well using the FRD and after 30 min incubation at 37C and 5% CO2, The fluorescence intensity was measured using ViewLux plate reader (PerkinElmer, Shelton, CT).
# Potency means the concentration at half of the fitted maximal effect.
row,SMILES,Potency
1,CN/C(=N\[N+](=O)[O-])NCc1cnc(Cl)s1,inactive
2,CCCCCON=O,inactive
3,Nc1nc(N)nc(Cl)n1,inactive
4,COP(=S)(OC)Oc1nc(Cl)c(Cl)cc1Cl,inactive
5,CCCN,inactive
6,S=C=NCCc1ccccc1,inactive
7,Nc1ccccc1-c1ccccc1,inactive
8,CCNc1nc(NC(C)C(C)C)nc(SC)n1 (stereo not given),inactive
9,N#Cc1ccc(N(CC(N)=O)CC(F)(F)F)cc1C(F)(F)F,inactive
10,CC(C)(C)c1ccc(OP(=O)(Oc2ccccc2)Oc2ccccc2)cc1,inactive
11,C=CC(=C)C,inactive
12,O.O.O.O.O.O.O=S(=O)([O-])[O-].[Ni+2],inactive
13,CCN(CC)CCN1C(=O)CN=C(c2ccccc2F)c2cc(Cl)ccc21,inactive
14,CNC(=O)Oc1cc(C)cc(C(C)C)c1,inactive
15,COC(=O)C(C)N(C(=O)c1ccco1)c1c(C)cccc1C (stereo not given),inactive
16,Cc1c([N+](=O)[O-])c(C)c([N+](=O)[O-])c(C(C)(C)C)c1[N+](=O)[O-],inactive
17,CCn1cc[n+](C)c1 (tested in a mixture with another compound),inactive
18,COc1c2c(cc3c1OCO3)CCN(C)C2,inactive
19,[Cl][Hg][c]1ccccc1,9.69 µM (active)
20,CCC1COC(Cn2cncn2)(c2ccc(Cl)cc2Cl)O1 (stereo not given),inactive

row,SMILES,Potency
1,Fc1ccc(C(OCCN2CCN(CCCc3ccccc3)CC2)c2ccc(F)cc2)cc1,29.8 µM (active)
2,COP(=S)(NC(C)C)Oc1ccc(C)cc1[N+](=O)[O-] (stereo not given),inactive
3,O.O.O.O.O.O.O.O=S(=O)([O-])[O-].[Co+2],inactive
4,[C-]1=CC=CC1.[Cl][Zr+2][Cl].c1cc[cH-]c1,inactive
5,O=C(Nc1ccc(F)cc1F)c1cccnc1Oc1cccc(C(F)(F)F)c1,inactive
6,CCO/N=C(\CC)C1=C(O)CC(c2c(C)cc(C)cc2C)CC1=O (stereo not given),inactive
7,[Cl-].[Cl-].[Cl-].[Yb+3],inactive
8,[F][Sn]([c]1ccccc1)([c]1ccccc1)[c]1ccccc1,24.3 µM (active)
9,ClC1=C(Cl)[C@]2(Cl)[C@@H]3[C@H]4C[C@H]([C@@H]5O[C@H]45)[C@@H]3[C@@]1(Cl)C2(Cl)Cl,inactive
10,CN(C)CCc1c[nH]c2ccccc12,inactive
11,CCOC(=O)Cc1ccccc1,inactive
12,CC1(C)[C@H](/C=C2\CCSC2=O)[C@@H]1C(=O)OCc1coc(Cc2ccccc2)c1,inactive
13,CN(C)C(=S)SSC(=S)N(C)C,676 nM (active) and 6.86 µM (active) and 266 nM (active)
14,CC(=O)[O-].CC(=O)[O-].O.O.O.[Pb+2],inactive
15,COc1ccc2[nH]cc(CCN(C(C)C)C(C)C)c2c1,inactive
16,CNC(=O)O/N=C(\C)C(C)S(C)(=O)=O (stereo not given),inactive
17,C#CCC1=C(C)C(OC(=O)C2C(C=C(C)C)C2(C)C)CC1=O (stereo not given),inactive
18,CNC(=O)/C=C(\C)OP(=O)(OC)OC,inactive
19,O=[N+]([O-])C(Br)Br,inactive
20,O=c1[nH]c(Cl)c(Cl)cc1Cl,inactive
